The values that follow come from PubChem BioAssay.

A short description of the test: anti-His antibody binders, primary screen, artefact control for SMM control protein annotation, biochemical, small-molecule microarray, 635 nm fluorescence (AID 1128).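 Also: score merges feature fluorescence with signal-to-noise for each printed compound spot.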 The settings on record: anti-His Alexa647 antibody binding, higher = more signal.
Regarding `C[N+](C)(C)CCCCNC(=O)[C@H]1C[C@H]2C(=O)N3CCC[C@H]3C(=O)N2[C@H]1c1ccc(O)cc1`, the composite z-score was determined as 2.67. Then `O=S(=O)(NCCCO)c1ccc(Br)cc1`, with 0.309; and `Cc1ccc(S(=O)(=O)N2CC(C(=O)O)=CCC2c2ccccc2)cc1` (stereo not given), with -0.67; and `C=CCOC(=O)[C@H]1[C@@H]2C(=O)O[C@@H](c3ccccc3)[C@@H](c3ccccc3)N2[C@@H](c2ccc(OCCOC(=O)[C@@H]3C[C@@H]4C(=O)NCC(=O)N4[C@@H]3c3ccc(O)cc3)cc2)[C@]12C(=O)Nc1ccc(I)cc12`, with 1.59. The compound `CC(=O)NCCCC[C@@H]1NC(=O)[C@@H]2C[C@H](C(=O)NCCCCCC[N+](C)(C)C)[C@H](c3cccc(OCCO)c3)N2C1=O` showed a composite z-score of 2.89. In the case of `C/C=C/[C@H](CCn1cc([C@H](O)c2ccccc2)nn1)[Si](C)(C)c1ccc(OC)cc1` it was 0.382. For `CCCNC(=O)[C@@]1(C)c2ccccc2C(=O)N(Cc2cc(C(F)(F)F)cc(C(F)(F)F)c2)[C@H]1c1ccc(CO)cc1`, the composite z-score stood at 2.41. Then `C=C(CCCC)/C(=C/C[C@H](OC(C)=O)c1ccc(CO)o1)c1cc(C(=O)OC)ccc1OC`, with 0.683. For the compound `C=CCCN(CC#C[C@H]1Oc2ccccc2S(=O)(=O)N2CCC[C@@H]12)S(=O)(=O)c1ccc(C)cc1`, the composite z-score was 0.881. Take `CN1C(=O)C2C=CC(C(O)C(c3ccccc3)c3ccccc3)N(Nc3ccccc3)C2C1=O` (stereo not given): the composite z-score was 0.889.

`O=C1OCCC/C=C\[C@H]2OC34C=CCN(CCN5CCOCC5)C(=O)[C@H]3N(CCO)C(=O)[C@@H]4C12` (stereo not given in full) showed a composite z-score of 2.47. In turn, `COCCOC(=O)N1C(=O)[C@@]2(c3cc(C#CC4(O)CCCCCC4)ccc31)[C@H](c1ccc(O)cc1)N1[C@H](c3ccccc3)[C@H](c3ccccc3)OC(=O)[C@H]1[C@@H]2C(=O)N1CCc2cc(OC)c(OC)cc2C1` yielded a composite z-score of -0.083. Then `COCCn1c(C(=O)N2CCCC2)cc2c1C[C@H]1CN(C(=O)c3ccccc3)[C@@](Cc3ccc(OC)cc3)(C(=O)OC)[C@@H]21`, with 2.34; and `Cc1cc(C)c(C(O)C2C=CC3C(=O)NC(=O)C3N2Nc2ccccn2)c(C)c1` (stereo not given), with 0.735. `CC(c1ccccc1)C(O)C1C=CC2C(=O)N(Cc3ccccc3)C(=O)C2N1n1cnnc1` (stereo not given) returned a composite z-score of 0.509. In the case of `O=C(NCC(O)CO)[C@@]1(Cc2ccccc2)N=C(c2ccc(OCCCO)cc2)O[C@H]1c1ccccc1` (stereo not given in full) it was 3.21; in that of `CC(c1ccccc1)C(O)C1C=CC2C(=O)N(c3ccccc3)C(=O)C2N1Nc1ccccc1F` (stereo not given), 1.35; in that of `C=CC[C@@]1(C(=O)NCc2ccccc2)N=C(c2ccc(OCCCO)cc2)O[C@@H]1c1ccccc1CN=[N+]=[N-]`, 1.8. As for `C=CCN1C(=O)[C@]2(Cc3ccccc31)N=C(c1ccc(OCCCO)cc1)O[C@@H]2c1ccccc1`, the composite z-score was determined as 0.599. In the case of `CCCCC(=O)N(Cc1ccccc1F)[C@@H]1CC(C(=O)NCCO)=C[C@H](Oc2c(I)cc(CO)cc2OC)[C@H]1O` it was 1.28; in that of `Cc1c(NC(=O)/C(C#N)=C/C=C/c2ccccc2)c(=O)n(-c2ccccc2)n1C`, 0.378; in that of `CC(C)(C)OC(=O)CC[C@]1(C(=O)NCC(O)CO)N=C(c2ccc(OCCCO)cc2)O[C@H]1c1ccccc1CN=[N+]=[N-]` (stereo not given in full), 2.31. In the case of `CCCC[C@@H]1C[C@H]1[C@@H](NC(=O)c1ccco1)c1ccccc1` it was -0.172; in that of `NC(=O)NCC#Cc1ccc2c(c1)[C@]1(C(=O)N2)[C@H](c2ccccc2OCCO)N2[C@H](c3ccccc3)[C@H](c3ccccc3)OC(=O)[C@H]2[C@@H]1C(=O)N1CCCCCCC1`, 0.443. Then `C=C(COC)C(=O)CC[C@H](OC(=O)c1cccnc1)c1ccccc1OCCO`, with 1.12; and `C=C(C(=O)CC[C@@H](OC(=O)c1cccnc1)c1ccc(CO)o1)C(C)C`, with -0.403; and `O=C1O[C@H](c2ccccc2)[C@H](c2ccccc2)N2[C@H]1[C@@H](C(=O)Nc1nc3ccccc3s1)[C@]1(C(=O)Nc3ccc(C#CC4=CCCCC4)cc31)[C@H]2c1ccc(OCCO)cc1`, with 1.62.

As to `COCCOC(=O)N1C(=O)[C@@]2(c3cc(C#Cc4ccc(OC)cc4)ccc31)[C@H](C(N)=O)[C@H]1C(=O)O[C@H](c3ccccc3)[C@H](c3ccccc3)N1[C@@H]2c1ccc(O)cc1`, the composite z-score is -0.994. In the case of `CN1C(=O)C2C(C1=O)C1C=C(c3ccc(CO)cc3)C2C(C2CC2)N1Cc1sc2ccccc2c1Cl` (stereo not given) it was 3.31; in that of `CC1CC/C=C\[C@H]2OC34C=CCN(Cn5nnc6ccccc65)C(=O)[C@H]3N(CCCO)C(=O)[C@@H]4C2C(=O)O1` (stereo not given in full), 0.239.
